Assay results from the supplement of paper PMC8728848.
This is one part of a sample in which the strongest signals are shown more often than they occur.

Assays:
Test in all cases: glycan array binding signal (z-score within array); higher = stronger binding
Conditions in all cases: glycan notation: IUPAC condensed, linker removed
Man(a1-3)[Man(a1-6)]Man = target: Man(a1-3)[Man(a1-6)]Man
How it was run: (§1)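 From the Consortium for Functional Glycomics database, 3228 arrays were curated, keeping only those whose protein sequence was available. Binding is given as a within-array Z-score averaged across arrays sharing a protein sequence and across linkers. Negative Z-scores can be read as non-binding.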

[1] = target: Man(a1-3)[Man(a1-6)]Man(a1-6)[Man(a1-2)Man(a1-3)]Man(b1-4)GlcNAc(b1-4)GlcNAc
How it was run: as §1

[2] = target: Man(a1-3)[Man(a1-6)]Man(a1-6)[Man(a1-3)]Man
How it was run: as §1

Neu5Ac(a2-3)Gal = target: Neu5Ac(a2-3)Gal
How it was run: as §1

[3] = target: Neu5Ac(a2-3)Gal(b1-3)GalNAc(b1-4)[Neu5Ac(a2-8)Neu5Ac(a2-3)]Gal(b1-4)Glc
How it was run: as §1

[4] = target: Neu5Ac(a2-3)Gal(b1-4)GlcNAc
How it was run: as §1

[5] = target: Neu5Ac(a2-3)Gal(b1-4)GlcNAc(b1-2)Man(a1-3)[GlcNAc(b1-2)Man(b1-4)GlcNAc(b1-2)Man(a1-6)]Man(b1-4)GlcNAc(b1-4)GlcNAc
How it was run: as §1

[6] = target: Neu5Ac(a2-3)Gal(b1-4)GlcNAc(b1-3)Gal(b1-4)GlcNAc(b1-3)Gal(b1-4)GlcNAc
How it was run: as §1

[7] = target: Neu5Ac(a2-6)GlcNAc(b1-4)GlcNAc(b1-4)GlcNAc
How it was run: as §1

[8] = target: Neu5Ac9Ac(a2-3)Gal(b1-4)GlcNAc
How it was run: as §1

[9] = target: Neu5Ac9Ac(a2-6)Gal(b1-4)GlcNAc
How it was run: as §1

B1: ConA (Canavalia ensiformis), P02866 (protein)
chain: MAISKKSSLFLPIFTFITMFLMVVNKVSSSTHETNALHFMFNQFSKDQKDLILQGDATTGTDGNLELTRVSSNGSPQGSSVGRALFYAPVHIWESSAVVASFEATFTFLIKSPDSHPADGIAFFISNIDSSIPSGSTGRLLGLFPDANVIRNSTTIDFNAAYNADTIVAVELDTYPNTDIGDPSYPHIGIDIKSVRSKKTAKWNMQNGKVGTAHIIYNSVDKRLSAVVSYPNADSATVSYDVDLDNVLPEWVRVGLSASTGLYKETNTILSWSFTSKLKSNEIPDIATVV
**Q.** Which “glycan array binding signal (z-score)” value (Man(a1-3)[Man(a1-6)]Man) does the source give for B1 here?
**A.** The value was 5.51.

**Q.** And the “glycan array binding signal (z-score)” value [1]?
**A.** Its value is 4.75.

**Q.** What about the “glycan array binding signal (z-score)” value [2] of the same binder?
**A.** Its value is 4.27.

**Q.** And the “glycan array binding signal (z-score)” value (Neu5Ac(a2-3)Gal)?
**A.** The value was -0.283.

**Q.** And the “glycan array binding signal (z-score)” value [3]?
**A.** Its value is -0.248.

**Q.** And the “glycan array binding signal (z-score)” value [4]?
**A.** Its value is -0.29.

**Q.** What about the “glycan array binding signal (z-score)” value [5] of the same binder?
**A.** The value was -0.041.

**Q.** And the “glycan array binding signal (z-score)” value [6]?
**A.** Its value is -0.269.

**Q.** What about the “glycan array binding signal (z-score)” value [7] of the same binder?
**A.** The value was -0.184.

**Q.** What about the “glycan array binding signal (z-score)” value [8] of the same binder?
**A.** The value was -0.009.

**Q.** And the “glycan array binding signal (z-score)” value [9]?
**A.** Its value is -0.243.
